MITF primary – MITF inhibitors, primary screen, biochemical, AlphaScreen, human; AlphaScreen MITF homodimerization, bead proximity signal; Microphthalmia-associated transcription factor (Homo sapiens), O75030; inhibition, % at 2.6 µM; 650,000 compounds, 0.91% hits; AID 1259374, 2018; in the data active = inhibition above about 50%
Target sequence (O75030 whole entry, looked up): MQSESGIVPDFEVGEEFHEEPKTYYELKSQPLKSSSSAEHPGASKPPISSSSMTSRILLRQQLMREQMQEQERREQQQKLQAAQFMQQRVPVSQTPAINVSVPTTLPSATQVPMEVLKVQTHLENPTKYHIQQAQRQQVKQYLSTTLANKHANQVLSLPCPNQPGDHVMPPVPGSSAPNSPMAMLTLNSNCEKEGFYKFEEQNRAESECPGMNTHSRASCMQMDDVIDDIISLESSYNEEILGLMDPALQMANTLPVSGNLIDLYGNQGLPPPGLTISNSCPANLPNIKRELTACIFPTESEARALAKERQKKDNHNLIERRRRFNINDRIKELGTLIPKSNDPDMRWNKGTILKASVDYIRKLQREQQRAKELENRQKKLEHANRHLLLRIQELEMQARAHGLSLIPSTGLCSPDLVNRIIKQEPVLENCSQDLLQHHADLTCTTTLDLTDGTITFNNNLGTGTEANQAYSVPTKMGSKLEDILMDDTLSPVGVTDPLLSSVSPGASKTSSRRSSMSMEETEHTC
TEAD-YAP inh – TEAD-YAP interaction inhibition, primary screen, TEAD-YAP interaction inhibitor project, luminescence, HEK-TIYL cells. TEAD-Gal4/YAP UAS-luciferase luminescence. inhibition, % at 9.12 µM. 640,000 compounds, 1.4% hits. AID 1259422, 2018; in the data active = inhibition above about 32%
GPR151 activ – activators of human GPR151, primary screen, cell-based, PathHunter beta-arrestin, luminescence. G-protein coupled receptor 151 (Homo sapiens), Q8TDV0. activation, % at 11.2 µM. PathHunter beta-arrestin GPR151 cells. AID 1508602, 2020. 650,000 compounds, 1% hits; in the data active = activation above about 4.9%
FBW7 activator – FBW7 E3 ligase activators, primary screen, biochemical, AlphaScreen, human; AlphaScreen FBW7–phospho-cyclin E peptide binding, activator screen; normalized activity (activation), % at 26.1 µM; 650,000 compounds, 0.13% hits; AID 1259310, 2017; in the data active = normalized activity above about 1.9%;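 note: purified mutant Fbw7 with reduced substrate affinity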
GPR151 confirm – GPR151 activators, triplicate retest, confirmation, cell-based, PathHunter beta-arrestin, luminescence; activation, % at 11.2 µM; 6,700 tested, under 10 active; GPR151 PathHunter beta-arrestin cells, 90 min; % of EA-reagent control over plate median; AID 1508609, 2020; shares compounds with GPR151 activ;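 active = mean percent activation across replicates above the confirmation screen cutoff of 4.91%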
GPR119 counter – GPR119 activators in beta-arrestin cells, counter-screen for GPR151 activator project, cell-based, PathHunter beta-arrestin, luminescence, triplicate; 90 min; 0 = compound-well median, 100 = enzyme-acceptor control; shares compounds with GPR151 activ; 6,700 compounds, 0.3% hits; activation, % at 11.2 µM;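 active = mean percent activation in the counterscreen above 29.09%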;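 note: counterscreen on off-target GPR119 to flag nonselective hits from the GPR151 activator screen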
Each line names hits and unclear results; the compound was inactive in the other large screens (follow-up assays come after a bar, where shown). The list is not random: actives were taken first. Their share in the collection is about 3.4%.

Clc1nc(-c2ccccc2)cc(-c2cnc(Cl)nc2N2CCCCC2)n1	none
O=C1CC(C(=O)N2CCC3(CC2)CC3C(=O)NCCC2=CCCCC2)c2ccccc21 (centres undefined)	GPR151 activ 5.5 | GPR151 confirm inactive | GPR119 counter inactive
Cc1ccc(CNC(=O)CSc2nc(NC3CCCCC3)c3ccccc3n2)cc1	none
CCOc1cc(C=C(C#N)C#N)ccc1OC(=O)c1cccs1	GPR151 activ 12 | GPR151 confirm inactive | GPR119 counter inactive
FC(F)(F)c1ccc(Cn2cnc3c(NC4CC4)nc(N4CCc5ccccc5C4)nc32)cc1	none
COc1cc(/C=N/O)cc(Cl)c1OC	none
CS(=O)(=O)Nc1ccc(C(=O)Nc2ccc3ccccc3c2)cc1	none
Cc1cc(C)n(-c2ccc(NC(=O)C3CCN(C4CCOCC4)CC3)cc2)n1	none
CCN(CCCNC(=O)c1cc(-c2ccccn2)nc2ccccc12)c1cccc(C)c1	GPR151 activ 8.0 | GPR151 confirm inactive | GPR119 counter inactive
Cn1c(COc2ccccc2)c(C#N)c2ccccc21	none
CCOc1ccc(CN2CCNC(=O)C2CC(=O)NCC2(c3ccccc3)CCCC2)cc1 (centres undefined)	GPR151 activ 8.0 | GPR151 confirm inactive | GPR119 counter inactive
COc1cccc(OC)c1OCC(O)CN1CCN(c2ccccc2)CC1 (centres undefined)	GPR151 activ 6.3 | GPR151 confirm inactive | GPR119 counter inactive
CC(=O)c1cccc(NC(=O)CN(C)S(=O)(=O)c2ccc(F)cc2)c1	GPR151 activ 5.9 | GPR151 confirm inactive | GPR119 counter inactive
CC1CN(CCOc2ccc3ccccc3c2)CC(C)O1 (centres undefined)	none
COc1ccc(-n2nc(C(=O)NCC(=O)Nc3ccc(OC)c(OC)c3)c3ccccc3c2=O)cc1Cl	GPR151 activ 6.3 | GPR151 confirm inactive | GPR119 counter inactive
O=C(Nc1cc2ccccc2oc1=O)c1ccc(Br)cc1	none
CC1(C)OC(=O)C(=CNC(CCC(N)=O)C(=O)O)C(=O)O1 (centres undefined)	GPR151 activ 6.4 | GPR151 confirm inactive | GPR119 counter inactive
COc1ccc(NC(=O)COc2ccc(C3C(C#N)=C(N)Oc4n[nH]c(C)c43)cc2)cc1 (centres undefined)	GPR151 activ 10.0 | GPR151 confirm inactive | GPR119 counter inactive
CC(C)(C)c1ccc(C(=O)N/N=C/c2ccc(O)c([N+](=O)[O-])c2)cc1	GPR151 activ 5.1 | GPR151 confirm inactive | GPR119 counter inactive
O=C(O)c1nn2c(c1Br)NC(c1ccccc1)CC2C(F)(F)F (centres undefined)	GPR151 activ 7.2 | GPR151 confirm inactive | GPR119 counter inactive
CC(C)CC(OC(=O)CN1C(=O)COc2ccccc21)C(=O)NC1CCCCC1 (centres undefined)	none
COc1ccc2c(c1)OC/C(=C\c1cccs1)C2=O	none
COc1cc2[nH]c(=S)n(NC(=O)c3ccccc3)c(=O)c2cc1OC	none
c1ccc(CN2CCC(Nc3nccc(NC4CC4)n3)CC2)cc1	none
Cc1nc2c(C(=O)NC3CC3)cnn2c(C)c1Cc1cccc(Cl)c1	none
O=C(NC1CC1)c1ccc(-c2nc(NCc3nc4ccccc4[nH]3)c3ncn(-c4ccccc4)c3n2)cc1	TEAD-YAP inh 73.0, GPR151 activ 5.0 | GPR151 confirm inactive | GPR119 counter inactive
Cc1cc2c(cc1S(=O)(=O)Nc1cccnc1)OCCN2C	none
CN(Cc1ccco1)C(=O)C(=O)Nc1ccc2nc3n(c(=O)c2c1)CCCCC3	none
COc1ccc(OC)c(C(=O)COC(=O)c2cc(C)oc2C)c1	GPR151 activ 13 | GPR151 confirm inactive | GPR119 counter inactive
CC(C)NC(=O)CSc1nnc(-c2cccnc2)n1CCc1ccccc1	GPR151 activ 9.5 | GPR151 confirm inactive | GPR119 counter inactive
CCN1C=CC=C/C1=C1\SC(=S)N(C)C1=O	GPR151 activ 7.3 | GPR151 confirm inactive | GPR119 counter inactive
CCN(CC)C(=O)C1c2cc(OC)c(OC)cc2C(=O)N2CCc3ccccc3C12 (centres undefined)	none
COCc1ccc([C@@H]2C[C@H]3CN(c4ccccc4)C(=O)[C@]34CCCN24)o1	GPR151 activ 5.6 | GPR151 confirm inactive | GPR119 counter inactive
Cc1cccn2c(CNC3CCOC(C)(C)C3)c(C(=O)N3CCOCC3)nc12 (centres undefined)	GPR151 activ 4.9 | GPR151 confirm inactive | GPR119 counter inactive
O=C(NCc1ccncc1)c1ccc(OC2CCN(C3CCSC3)CC2)cc1 (centres undefined)	GPR151 activ 9.7 | GPR151 confirm inactive | GPR119 counter inactive
COc1ccc(CNc2nc3ccccc3n2CCN2CCOCC2)cc1OC	GPR151 activ 10.0 | GPR151 confirm inactive | GPR119 counter inactive
Fc1cc(-c2nc(Nc3ccc(-n4cnc(N5CCOCC5)n4)cc3)ncc2F)cc(N2CCOCC2)c1	none
COc1ccc(CCNC(=O)CSc2nc3ccccc3c(=O)n2NC(=O)Cc2ccccc2)cc1OC	none
Cc1ccc(N=Cc2ccccc2O)cc1C#N	GPR151 activ 5.6 | GPR151 confirm inactive | GPR119 counter inactive
CCc1ccc2c(c1)C1(SC(NC(C)=O)=NN1C(C)=O)C(=O)N2C (centres undefined)	none
CCCCCn1c(=O)c2c(nc3n(Cc4ccc(OC)cc4)c(C)cn23)n(C)c1=O	GPR151 activ 4.9 | GPR151 confirm inactive | GPR119 counter inactive
CCOC(=O)c1ccccc1NC(=O)CN(c1ccc(F)c(Cl)c1)S(C)(=O)=O	GPR151 activ 5.2 | GPR151 confirm inactive | GPR119 counter inactive
CCN(CC)C(=S)NC(=O)c1cccc([N+](=O)[O-])c1	none
COc1ccc(Nc2[nH]nc(NC(=O)COc3ccc(Cl)cc3)c2C#N)cc1	none
CCCS(=O)(=O)c1c(S(=O)(=O)CCC)c2ccc(C(C)=O)cn2c1C(=O)c1ccc(OC)cc1	GPR151 activ 6.1 | GPR151 confirm inactive | GPR119 counter inactive
COc1ccc(NC(=O)CCC2CCCCC2)c([N+](=O)[O-])c1	GPR151 activ 6.5 | GPR151 confirm inactive | GPR119 counter inactive
CCCn1ncc(C(=O)N2CCc3c(nc(N4CCCCC4)[nH]c3=O)C2)c1C	none

High-throughput results as filed in PubChem BioAssay.
